Test results: the antibiotic and cytotoxicity screens of Wong et al. (2023)
About 3,300 (8.5%) of roughly 39,000 compounds were called active. The sample holds actives, similar compounds and a random draw of the others, so the mix is not that of the screen.

Each molecule was assayed on HepG2 (assay: cytotoxicity call (relative viability < 0.9)). Conditions: 10 µM.

SMILES | cytotoxicity call
COc1ccc(CN(C)C[C@@H]2Oc3c(NC(=O)CCCCCC(=O)Nc4ccccc4N)cccc3C(=O)N([C@H](C)CO)C[C@H]2C)cc1 | inactive
C[C@H]1CN([C@@H](C)CO)C(=O)c2cc(NC(=O)Nc3ccc(F)cc3)ccc2O[C@H]1CN(C)Cc1ccc(C(=O)Nc2ccccc2N)cc1 | inactive
Cc1ccc(S(=O)(=O)N2C[C@H](O)COC[C@@H]3O[C@@H](CC(=O)NCc4ccc5c(c4)OCO5)CC[C@H]32)cc1 | inactive
C[C@H]1CN([C@@H](C)CO)C(=O)c2cc(NC(=O)C3CC3)ccc2O[C@H]1CN(C)S(=O)(=O)c1cccs1 | inactive
COc1ccc(CN(C)C[C@H]2OCCCC[C@@H](C)Oc3ccc(NC(=O)Nc4cccc5ccccc45)cc3C(=O)N([C@H](C)CO)C[C@H]2C)cc1 | inactive
C[C@@H]1CN([C@@H](C)CO)C(=O)c2cccc(NC(=O)c3ccncc3)c2O[C@@H]1CN(C)Cc1ccc(Oc2ccccc2)cc1 | inactive
C[C@@H]1CN([C@H](C)CO)C(=O)c2cc(C#CC3(O)CCCC3)cnc2O[C@@H]1CN(C)S(=O)(=O)c1ccc(F)cc1 | inactive
COc1cccc(S(=O)(=O)Nc2ccc3c(c2)[C@H]2C[C@H](CC(=O)NCc4ccccc4F)O[C@@H](CO)[C@H]2O3)c1 | inactive
CNCc1cccc2ccccc12 | inactive
COc1ccccc1S(=O)(=O)N(C)C[C@@H]1Oc2c(NC(=O)Nc3cccc4ccccc34)cccc2C(=O)N([C@@H](C)CO)C[C@H]1C | inactive
Cc1noc(C)c1S(=O)(=O)Nc1ccc2c(c1)CC(=O)N([C@@H](C)CO)C[C@H](C)[C@H](CN(C)S(=O)(=O)c1ccc(F)cc1)O2 | inactive
CC(C)NC(=O)[C@@]1(C)c2ccccc2C(=O)N(Cc2cc(C(F)(F)F)cc(C(F)(F)F)c2)[C@H]1c1ccc(CO)cc1 | inactive
Cc1ccc(S(=O)(=O)N(C)C[C@@H]2Oc3ccc(NC(=O)CCN4CCOCC4)cc3CC(=O)N([C@H](C)CO)C[C@@H]2C)cc1 | inactive
C[C@@H]1CCCCO[C@@H](CN(C)Cc2ccc(Cl)c(Cl)c2)[C@@H](C)CN([C@H](C)CO)C(=O)c2cc(NC(=O)CCCN(C)C)ccc2O1 | active
C[C@H](CO)N1C[C@H](C)[C@H](CN(C)S(=O)(=O)c2ccccc2)Oc2cc(C#Cc3ccncc3)ccc2S1(=O)=O | active
C[C@@H]1CN([C@H](C)CO)C(=O)CCCn2nncc2CO[C@@H]1CN(C)S(=O)(=O)c1cn(C)cn1 | inactive
O=C(O)C[C@@H]1CC[C@H]2[C@@H](COC[C@@H](O)CN2S(=O)(=O)c2ccc(F)cc2)O1 | inactive
Cc1ccc(S(=O)(=O)N(C)C[C@@H]2OCCCC[C@@H](C)Oc3ccc(NC(=O)NC4CCCCC4)cc3C(=O)N([C@@H](C)CO)C[C@H]2C)cc1 | inactive
C[C@@H]1CCCCO[C@H](CN(C)C(=O)C2CCCCC2)[C@@H](C)CN([C@H](C)CO)C(=O)c2cc(NC(=O)NC3CCCCC3)ccc2O1 | inactive
O=C(C[C@H]1C=C[C@@H](NC(=O)CN2CCOCC2)[C@H](CO)O1)NCCc1ccccc1 | inactive
C[C@H]1CN([C@@H](C)CO)C(=O)c2cc(NC(=O)Nc3ccc4c(c3)OCO4)ccc2O[C@H]1CN(C)Cc1ccc(C(F)(F)F)cc1 | inactive
CCCNC(=O)N1C[C@@H](O)COC[C@H]2O[C@H](CC(=O)N3CCN(C)CC3)CC[C@@H]21 | inactive
C[C@@H]1CCCCO[C@H](CN(C)Cc2ccc(Cl)c(Cl)c2)[C@@H](C)CN([C@H](C)CO)C(=O)c2cc(NC(=O)Nc3ccc4c(c3)OCO4)ccc2O1 | active
CO[C@H]1C[C@@H]2CC[C@@H](C)[C@@](O)(O2)C(=O)C(=O)N2CCCC[C@H]2C(=O)O[C@H]([C@H](C)C[C@@H]2CC[C@@H](OCCO)[C@H](OC)C2)CC(=O)[C@H](C)/C=C(\C)[C@@H](O)[C@@H](OC)C(=O)[C@H](C)C[C@H](C)/C=C/C=C/C=C/1C | inactive

SMILES | cytotoxicity call
C[C@@H]1CN([C@@H](C)CO)C(=O)c2cccc(NC(=O)Nc3ccc(C(F)(F)F)cc3)c2O[C@@H]1CN(C)CC1CCCCC1 | inactive
Cc1noc(C)c1NC(=O)Nc1ccc2c(c1)C(=O)N([C@@H](C)CO)C[C@@H](C)[C@@H](CN(C)Cc1ccc3c(c1)OCO3)OCCCC[C@H](C)O2 | inactive
CC[C@H]1OC(=O)[C@H](C)[C@@H](O[C@H]2C[C@@](C)(OC)[C@@H](O)[C@H](C)O2)[C@@H](C)[C@@H](O[C@H]2O[C@H](C)C[C@H](N(C)C)[C@H]2O)[C@](C)(O)C[C@@H](C)C(=O)[C@H](C)[C@@H](O)[C@]1(C)O | inactive
COc1ccc(NC(=O)Nc2ccc3c(c2)CC(=O)N([C@H](C)CO)C[C@H](C)[C@@H](CN(C)Cc2ccc(C(F)(F)F)cc2)O3)cc1 | inactive
COCCNC(=O)C[C@H]1C[C@@H]2c3cc(NS(C)(=O)=O)ccc3O[C@@H]2[C@@H](CO)O1 | inactive
O=C(C[C@@H]1C[C@@H]2c3cc(NC(=O)Cc4ccncc4)ccc3O[C@@H]2[C@H](CO)O1)NCc1cccc(F)c1 | inactive
C[C@@H]1CN([C@@H](C)CO)C(=O)c2cc(NC(=O)C3CCCCC3)ccc2O[C@@H]1CN(C)Cc1ccc(-c2ccccc2)cc1 | active
C[C@H]1CCCCO[C@H](CN(C)S(=O)(=O)c2ccc(Cl)cc2)[C@@H](C)CN([C@@H](C)CO)C(=O)c2cc(NS(=O)(=O)c3cccs3)ccc2O1 | inactive
C[C@@H]1CN([C@H](C)CO)S(=O)(=O)c2ccc(C#Cc3ccncc3)cc2O[C@H]1CN(C)C(=O)C1CCCCC1 | active
C[C@@H]1CN([C@@H](C)CO)C(=O)c2cc(NC(=O)Nc3ccc4c(c3)OCO4)ccc2O[C@H]1CN(C)Cc1ccc(-c2ccccc2)cc1 | active
O=C(Cc1ccncc1)Nc1ccc2c(c1)[C@H]1C[C@H](CC(=O)N3CCc4ccccc4C3)O[C@@H](CO)[C@H]1O2 | inactive
Cc1ccc(S(=O)(=O)Nc2ccc3c(c2)C(=O)N([C@H](C)CO)C[C@@H](C)[C@@H](CN(C)Cc2ccc(C(F)(F)F)cc2)OCCCC[C@@H](C)O3)cc1 | inactive
C[C@@H]1CCCCO[C@H](CN(C)CC2CCCCC2)[C@H](C)CN([C@@H](C)CO)C(=O)c2cc(NC(=O)Nc3ccccc3)ccc2O1 | active
C[C@H]1CN([C@@H](C)CO)C(=O)c2cccc(NC(=O)Nc3ccc4c(c3)OCO4)c2O[C@H]1CN(C)Cc1ccc(Oc2ccccc2)cc1 | active
CCCOc1ccc2nc(NC(=O)OC)[nH]c2c1 | active
C[C@H]1CN([C@@H](C)CO)C(=O)CCCn2nncc2CO[C@@H]1CN(C)C(=O)CCCN(C)C | inactive
CC(C)CCN1CCn2c(CO)nnc2C1 | inactive
C[C@@H]1CN([C@H](C)CO)C(=O)c2cc(C#Cc3ccccc3)cnc2O[C@@H]1CN(C)C(=O)CCN1CCCCC1 | inactive
COc1ccc(NC(=O)N(C)C[C@@H]2OCCCC[C@@H](C)Oc3ccc(NS(=O)(=O)c4ccccc4)cc3C(=O)N([C@H](C)CO)C[C@H]2C)cc1 | inactive
O=C(C1=C[C@@H](c2csc3ccccc23)C[C@@H](OCc2ccc(CO)cc2)O1)N1CCN(Cc2ccccc2)CC1 | inactive
C[C@@H]1CN([C@H](C)CO)C(=O)c2cccc(NS(C)(=O)=O)c2O[C@@H]1CN(C)C(=O)Nc1ccccc1 | inactive
CCCC(=O)Nc1ccc2c(c1)C(=O)N(C)C[C@@H](OC)[C@@H](C)CN(Cc1ccc(-c3ccccn3)cc1)[C@H](C)CO2 | inactive
Cc1noc(C)c1NC(=O)N(C)C[C@@H]1Oc2ccc(NC(=O)C3CC3)cc2CC(=O)N([C@@H](C)CO)C[C@H]1C | inactive
C[C@@H]1CN([C@H](C)CO)S(=O)(=O)c2ccc(C#CC3CCCC3)cc2O[C@H]1CN(C)Cc1cncnc1 | inactive

SMILES | cytotoxicity call
C[C@@H]1CN([C@@H](C)CO)C(=O)c2cc(NC(=O)Nc3ccc(F)cc3)ccc2O[C@@H]1CN(C)Cc1ccc(Cl)c(Cl)c1 | active
Cc1cc(C)c(S(=O)(=O)N2CCO[C@@H]2CNC(=O)C(=O)NCCCN2CCCC2=O)c(C)c1 | inactive
C[C@H](CO)N1C[C@H](C)[C@H](CN(C)Cc2ccc(C(=O)Nc3ccccc3N)cc2)Oc2c(NS(C)(=O)=O)cccc2C1=O | inactive
C[C@H](CO)N1C[C@H](C)[C@H](CN(C)S(=O)(=O)c2ccc(F)cc2)Oc2cc(C#Cc3ccncc3)ccc2S1(=O)=O | active
COCC#Cc1cnc2c(c1)C(=O)N([C@H](C)CO)C[C@@H](C)[C@@H](CN(C)C(=O)CN1CCOCC1)O2 | inactive
C[C@@H]1CN([C@H](C)CO)C(=O)Cc2cc(NC(=O)Nc3cccc4ccccc34)ccc2O[C@@H]1CN(C)Cc1ccncc1 | active
CCOc1nc(N2CCOCC2)nc(N2CCOCC2)n1 | inactive
COc1ccc(NC(=O)Nc2ccc3c(c2)C(=O)N([C@H](C)CO)C[C@@H](C)[C@H](CN(C)C(=O)C2CCCCC2)OCCCC[C@@H](C)O3)cc1 | active
C[C@H]1CN([C@@H](C)CO)C(=O)CCCn2cc(nn2)CO[C@@H]1CN(C)C(=O)Nc1cccc(Oc2ccccn2)c1 | inactive
C[C@@H]1CN([C@H](C)CO)C(=O)c2cc(NC(=O)Nc3ccccc3)ccc2O[C@H]1CN(C)Cc1ccc(Cl)c(Cl)c1 | inactive
C[C@H](CO)N1C[C@H](C)[C@@H](CN(C)Cc2ccc(Cl)c(Cl)c2)OCCCC[C@H](C)Oc2ccc(NS(=O)(=O)c3cccs3)cc2C1=O | inactive
COc1ccc(CN2C[C@@H](C)[C@H](OC)CN(C)C(=O)c3ccc(NC(=O)c4nc5ccccc5s4)cc3OC[C@H]2C)cc1 | inactive
C[C@H](CO)N1C[C@H](C)[C@H](CN(C)Cc2ccc(C(=O)O)cc2)OCCCC[C@H](C)Oc2ccc(NC(=O)NC3CCCCC3)cc2C1=O | inactive
O=C(O)CCCN1C(=O)c2cccc3cccc(c23)C1=O | inactive
C[C@@H]1CCCCO[C@H](CN(C)S(=O)(=O)c2ccc(Cl)cc2)[C@@H](C)CN([C@H](C)CO)C(=O)c2cc(NC(=O)Nc3ccc(C(F)(F)F)cc3)ccc2O1 | active
COc1ccc(CN(C)C[C@@H]2OCCCC[C@H](C)Oc3ccc(NC(=O)Nc4cccc5ccccc45)cc3C(=O)N([C@@H](C)CO)C[C@H]2C)cc1 | active
CNC(=O)C[C@H]1CC[C@H]2[C@@H](COC[C@@H](O)CN2C(=O)c2ccccn2)O1 | inactive
C[C@H](CO)N1C[C@H](C)[C@@H](CN(C)Cc2ccccc2)OCc2ccccc2-c2c(n(C)c3ccccc23)C1=O | active
C=CCOC(=O)[C@@H]1[C@@H]2C=C[C@]3(O2)[C@H](C(=O)N(CC=C)Cc2ccccc2)N(c2cccc(Cl)c2CO)C(=O)[C@@H]13 | inactive
C[C@@H]1CN([C@H](C)CO)C(=O)CCCn2cc(nn2)CO[C@H]1CN(C)S(=O)(=O)c1ccc2ccccc2c1 | inactive
C[C@@H]1CN([C@@H](C)CO)C(=O)Cc2cc(NC(=O)Cc3cn(C)c4ccccc34)ccc2O[C@@H]1CN(C)C(=O)Nc1ccc(C(F)(F)F)cc1 | inactive
C[C@H]1CN([C@@H](C)CO)C(=O)Cc2cc(NC(=O)C3CCCCC3)ccc2O[C@@H]1CN(C)Cc1ccc(-c2ccccc2)cc1 | inactive
